{"source": "PubChem BioAssay (NCATS)", "note": "Inconclusive results are not listed. Values without a mark were called inactive. Calls of active or inactive are those of the source. Calls come from the whole dose curve; as a rule, active = well fitted cell-killing curve with a large enough effect; inconclusive = small, poorly fitted or top-dose-only effect, or effect the other way; inactive = no such curve, though single readings can be large or run the other way.", "data": [{"assay": "Quantitative High-Throughput drug screen in 47 multiple myeloma cell lines against the NCATS MIPE library collection: KMS26_JCRB cell viability assay (AID 1918975); note: nearly all actives have a fitted effect of over 45% in size; note: potency is the fitted concentration of half-maximal effect", "settings": "KMS26 myeloma cells viability, CellTiter-Glo ATP, 48 h; series mostly up to 45.8 µM; viability (% of DMSO): at the top concentration", "how_it_was_run": "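Inhibition of cell viability is measured here. Each line was plated at 500 cells per well, treated with MIPE 4.0 drugs, kept 48 hours at 37C, then assayed for ATP content by CellTiter-Glo luminescence.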", "units": {"viability (% of DMSO)": "%"}, "values": [{"molecule": "CN1CCN2c3ncccc3Cc3ccccc3C2C1", "note": "(stereo not drawn); for viability (% of control): nearly all actives have a fitted effect of over 45% in size", "viability (% of DMSO)": 140}, {"molecule": "COc1cc2ncnc(Nc3cc(Br)c(O)c(Br)c3)c2cc1OC", "viability (% of DMSO)": 108}, {"molecule": "CS(=O)(=O)c1ccc(C2=C(c3ccccc3)C(=O)OC2)cc1", "viability (% of DMSO)": 118}, {"molecule": "CC=C1C2C=C(C)CC1(N)c1ccc(=O)[nH]c1C2", "note": "(stereo not drawn)", "viability (% of DMSO)": 119}, {"molecule": "COc1ccc(-c2cc(=O)c3c(O)cc(O[C@@H]4O[C@H](CO[C@@H]5O[C@@H](C)[C@H](O)[C@@H](O)[C@@H]5O)[C@@H](O)[C@H](O)[C@@H]4O)cc3o2)cc1O", "Potency": "20.9 µM (active)"}, {"molecule": "Cc1nc2c([nH]1)CCN(C(=O)c1ccc(NC(=O)c3ccccc3-c3ccccc3)cc1)c1ccccc1-2", "viability (% of DMSO)": 132}, {"molecule": "COc1c(C)c2c(c(O)c1CC=C(C)CCC(=O)OCCN1CCOCC1)C(=O)OC2", "viability (% of DMSO)": 109}, {"molecule": "CN1C(=O)C[C@H](C(=O)N[C@@H](Cc2cnc[nH]2)C(=O)N2CCC[C@@H]2C(N)=O)NC1=O", "viability (% of DMSO)": 125}, {"molecule": "O=C(CC12CC3CC(CC(C3)C1)C2)Nc1cccc2nc(NCCNCCO)ccc12", "Potency": "18.7 µM (active)"}, {"molecule": "CON(C)C(=O)N1N=C(c2cc(F)ccc2F)S[C@]1(CCCN)c1ccccc1", "viability (% of DMSO)": 114}, {"molecule": "CC(=O)N1CCN(c2ccc(OCc3nn(C)c(C)c3-c3cccc4c(CCCOc5cc(C)c(Cl)c(C)c5)c(C(=O)O)n(Cc5cccnc5)c34)cc2)CC1", "Potency": "18.7 µM (active)"}, {"molecule": "CCOC(=O)[C@H](CCc1ccccc1)N[C@@H](C)C(=O)N1CCCC1C(=O)O", "note": "(stereo partly drawn)", "viability (% of DMSO)": 138}, {"molecule": "CC(C)CN(C[C@H](O)[C@H](Cc1ccccc1)NC(=O)O[C@H]1CCOC1)S(=O)(=O)c1ccc(N)cc1", "Potency": "8.33 µM (active)"}, {"molecule": "CCCCc1ccc(NS(=O)(=O)c2ccc(C)c(C(=O)N3CCN(c4cccc(C)c4C)CC3)c2)cc1", "Potency": "23.5 µM (active)"}, {"molecule": "O=c1[nH]c(=O)n([C@H]2C[C@@H](O)[C@@H](CO)O2)cc1I", "viability (% of DMSO)": 112}, {"molecule": "Cc1cn([C@@H]2C[C@@H](O)[C@H](CO)O2)c(=O)[nH]c1=O", "viability (% of DMSO)": 163}, {"molecule": "Cc1ccc2c(c1)c1c(n2CCc2ccc(C)nc2)CCN(C)C1", "viability (% of DMSO)": 103}, {"molecule": "CCC(=C(CC)c1ccc(O)cc1)c1ccc(O)cc1", "Potency": "13.2 µM (active)"}, {"molecule": "CC1CNc2c(cccc2S(=O)(=O)N[C@@H](CCCN=C(N)N)C(=O)N2CC[C@@H](C)C[C@@H]2C(=O)O)C1", "note": "(stereo partly drawn)", "viability (% of DMSO)": 116}, {"molecule": "O=C(c1ccc(F)c(F)c1Nc1ccc(I)cc1F)N1CC(O)([C@H]2CCCCN2)C1", "Potency": "23.5 µM (active)"}, {"molecule": "CCc1cc(-c2n[nH]c(C)c2-c2ccc3c(c2)OCCO3)c(O)cc1O", "Potency": "5.26 µM (active)"}, {"molecule": "NCc1c[nH]c(=S)n1[C@H]1CCc2c(F)cc(F)cc2C1", "Potency": "20.9 µM (active)"}, {"molecule": "C[C@@H]1C[C@H]2[C@@H]3CCC4=CC(=O)C=C[C@]4(C)[C@@]3(F)[C@@H](O)C[C@]2(C)[C@@]1(O)C(=O)CO", "viability (% of DMSO)": 102}, {"molecule": "CCC(c1ccc(O)cc1)C(CC)c1ccc(O)cc1", "note": "(stereo not drawn)", "Potency": "3.72 µM (active)"}, {"molecule": "CNC(=O)[C@H](Cc1ccccc1)NC(=O)[C@H](CC(C)C)[C@H](CSc1cccs1)C(=O)NO", "viability (% of DMSO)": 105}, {"molecule": "Nc1ccn([C@@H]2O[C@H](CO)[C@@H](O)[C@H]2O)c(=O)n1", "viability (% of DMSO)": 128}, {"molecule": "COc1ccc(-c2ccc3ncc4c(c3c2)n(-c2ccc(N3CCNCC3)c(C(F)(F)F)c2)c(=O)n4C)cn1", "Potency": "0.0083 µM (active)"}, {"molecule": "CN1CCN(c2ncc(-c3cc(Cl)cc(Cl)c3Cl)c(N)n2)CC1", "viability (% of DMSO)": 151}, {"molecule": "COc1cc(Nc2nc3ccccc3nc2NS(=O)(=O)c2ccc(NC(=O)c3ccc(C)c(OC)c3)cc2)cc(OC)c1", "Potency": "11.8 µM (active)"}, {"molecule": "O=C1C(CCC(O)c2ccc(F)cc2)C(c2ccc(O)cc2)N1c1ccc(F)cc1", "note": "(stereo not drawn)", "viability (% of DMSO)": 105}, {"molecule": "COC(=O)[C@H](c1ccccc1Cl)N1CCc2sccc2C1", "viability (% of DMSO)": 116}, {"molecule": "C=C1c2cccc(O)c2C(O)=C2C(=O)[C@@]3(O)C(O)=C(C(N)=O)C(=O)[C@@H](N(C)C)[C@@H]3[C@@H](O)[C@H]12", "Potency": "4.69 µM (active)"}, {"molecule": "CC1=C(C(=O)Nc2cc3cn[nH]c3cc2F)C(c2ccc(C(F)(F)F)cc2)CC(=O)N1", "note": "(stereo not drawn)", "viability (% of DMSO)": 162}, {"molecule": "OC[C@H]1O[C@@H](Oc2ccc(O)cc2)[C@H](O)[C@@H](O)[C@H]1O", "viability (% of DMSO)": 141}, {"molecule": "C[C@@H](O)[C@H]1C(=O)N2C(C(=O)OCOC(=O)C(C)(C)C)=C(SC3CN(C4=NCCS4)C3)[C@H](C)[C@H]12", "viability (% of DMSO)": 112}, {"molecule": "O=C(O)c1ccc(O)c2ncc(N3CCOCC3)cc12", "viability (% of DMSO)": 143}]}, {"assay": "Quantitative High-Throughput drug screen in 47 multiple myeloma cell lines against the NCATS MIPE library collection: MMM1_PLB cell viability assay (AID 1918976); note: potency is the fitted concentration of half-maximal effect; nearly all actives have a fitted effect of over 35% in size", "settings": "MMM1 myeloma cells viability, CellTiter-Glo, 48 h; series mostly up to 45.8 µM; viability (% of control): at the top concentration", "how_it_was_run": "(§1)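 ATP-based CellTiter-Glo luminescence after 48 h drug exposure (37 °C, 5% CO2) of 500 myeloma cells per well. DMSO-only wells set 100% viability, media-only wells 0%; MIPE 4.0 library added by pin tool.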", "values": [{"molecule": "CN1C(=O)C[C@H](C(=O)N[C@@H](Cc2cnc[nH]2)C(=O)N2CCC[C@@H]2C(N)=O)NC1=O", "Potency": "4.69 µM (active)"}, {"molecule": "CCCCc1ccc(NS(=O)(=O)c2ccc(C)c(C(=O)N3CCN(c4cccc(C)c4C)CC3)c2)cc1", "Potency": "18.7 µM (active)"}, {"molecule": "COc1ccc(-c2ccc3ncc4c(c3c2)n(-c2ccc(N3CCNCC3)c(C(F)(F)F)c2)c(=O)n4C)cn1", "Potency": "0.0074 µM (active)"}]}, {"assay": "Quantitative High-Throughput drug screen in 47 multiple myeloma cell lines against the NCATS MIPE library collection: MOLP8_DSMZ cell viability assay (AID 1918977)", "settings": "MOLP8 myeloma viability, CellTiter-Glo ATP luminescence, 48 h; series mostly up to 45.8 µM; viability (% of control): at the top concentration", "how_it_was_run": "as §1", "units": {"viability (% of control)": "%"}, "values": [{"molecule": "COc1cc2ncnc(Nc3cc(Br)c(O)c(Br)c3)c2cc1OC", "viability (% of control)": 75.6}, {"molecule": "CS(=O)(=O)c1ccc(C2=C(c3ccccc3)C(=O)OC2)cc1", "viability (% of control)": 124}, {"molecule": "CC=C1C2C=C(C)CC1(N)c1ccc(=O)[nH]c1C2", "note": "(stereo not drawn)", "viability (% of control)": 133}, {"molecule": "COc1ccc(-c2cc(=O)c3c(O)cc(O[C@@H]4O[C@H](CO[C@@H]5O[C@@H](C)[C@H](O)[C@@H](O)[C@@H]5O)[C@@H](O)[C@H](O)[C@@H]4O)cc3o2)cc1O", "viability (% of control)": 122}, {"molecule": "Cc1nc2c([nH]1)CCN(C(=O)c1ccc(NC(=O)c3ccccc3-c3ccccc3)cc1)c1ccccc1-2", "viability (% of control)": 105}, {"molecule": "COc1c(C)c2c(c(O)c1CC=C(C)CCC(=O)OCCN1CCOCC1)C(=O)OC2", "Potency": "2.96 µM (active)"}, {"molecule": "CON(C)C(=O)N1N=C(c2cc(F)ccc2F)S[C@]1(CCCN)c1ccccc1", "viability (% of control)": 69.1}, {"molecule": "CC(=O)N1CCN(c2ccc(OCc3nn(C)c(C)c3-c3cccc4c(CCCOc5cc(C)c(Cl)c(C)c5)c(C(=O)O)n(Cc5cccnc5)c34)cc2)CC1", "Potency": "20.9 µM (active)"}, {"molecule": "CCOC(=O)[C@H](CCc1ccccc1)N[C@@H](C)C(=O)N1CCCC1C(=O)O", "note": "(stereo partly drawn)", "viability (% of control)": 140}, {"molecule": "CC(C)CN(C[C@H](O)[C@H](Cc1ccccc1)NC(=O)O[C@H]1CCOC1)S(=O)(=O)c1ccc(N)cc1", "viability (% of control)": 116}, {"molecule": "O=c1[nH]c(=O)n([C@H]2C[C@@H](O)[C@@H](CO)O2)cc1I", "viability (% of control)": 89.1}, {"molecule": "Cc1cn([C@@H]2C[C@@H](O)[C@H](CO)O2)c(=O)[nH]c1=O", "viability (% of control)": 104}, {"molecule": "Cc1ccc2c(c1)c1c(n2CCc2ccc(C)nc2)CCN(C)C1", "viability (% of control)": 103}, {"molecule": "CCc1cc(-c2n[nH]c(C)c2-c2ccc3c(c2)OCCO3)c(O)cc1O", "Potency": "2.64 µM (active)"}, {"molecule": "NCc1c[nH]c(=S)n1[C@H]1CCc2c(F)cc(F)cc2C1", "Potency": "18.7 µM (active)"}, {"molecule": "C[C@@H]1C[C@H]2[C@@H]3CCC4=CC(=O)C=C[C@]4(C)[C@@]3(F)[C@@H](O)C[C@]2(C)[C@@]1(O)C(=O)CO", "viability (% of control)": 98}, {"molecule": "CCC(c1ccc(O)cc1)C(CC)c1ccc(O)cc1", "note": "(stereo not drawn)", "viability (% of control)": 97.6}, {"molecule": "Nc1ccn([C@@H]2O[C@H](CO)[C@@H](O)[C@H]2O)c(=O)n1", "viability (% of control)": 58.4}, {"molecule": "CN1CCN(c2ncc(-c3cc(Cl)cc(Cl)c3Cl)c(N)n2)CC1", "viability (% of control)": 120}, {"molecule": "O=C1C(CCC(O)c2ccc(F)cc2)C(c2ccc(O)cc2)N1c1ccc(F)cc1", "note": "(stereo not drawn)", "viability (% of control)": 118}, {"molecule": "COC(=O)[C@H](c1ccccc1Cl)N1CCc2sccc2C1", "viability (% of control)": 119}, {"molecule": "CC1=C(C(=O)Nc2cc3cn[nH]c3cc2F)C(c2ccc(C(F)(F)F)cc2)CC(=O)N1", "note": "(stereo not drawn)", "viability (% of control)": 115}, {"molecule": "OC[C@H]1O[C@@H](Oc2ccc(O)cc2)[C@H](O)[C@@H](O)[C@H]1O", "viability (% of control)": 116}, {"molecule": "C[C@@H](O)[C@H]1C(=O)N2C(C(=O)OCOC(=O)C(C)(C)C)=C(SC3CN(C4=NCCS4)C3)[C@H](C)[C@H]12", "viability (% of control)": 80}]}]}
